In PubChem BioAssay AID488969 (Vanderbilt High Throughput Screening Facility, 2010):
Whole data set: some 110,000 compounds, median “z-score” near -0.1, cut for the highest 2% near 2. Many of the other results were omitted from the sample, so the highest values are more common in it than they were. The source made the active and inactive calls.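 How the source made its calls: active means z-score in the third read window above 3 or below -3; inactive means the rest.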

What follows are compounds tested against Metabotropic glutamate receptor 8 (Rattus norvegicus) (UniProt P70579) (assay: mGluR8 Gi/Go-coupled signaling modulation – cell-based, rat, thallium flux, HTS, primary screen (AID 488969)). Conditions: HEK293 rat mGluR8, GIRK (G protein-gated inwardly rectifying potassium channel) thallium flux, FluoZin2; at 10 µM; stronger effect = higher value; submaximal glutamate (EC20) added with thallium.
Sequence of Metabotropic glutamate receptor 8 (Rattus norvegicus) (P70579 whole entry, looked up): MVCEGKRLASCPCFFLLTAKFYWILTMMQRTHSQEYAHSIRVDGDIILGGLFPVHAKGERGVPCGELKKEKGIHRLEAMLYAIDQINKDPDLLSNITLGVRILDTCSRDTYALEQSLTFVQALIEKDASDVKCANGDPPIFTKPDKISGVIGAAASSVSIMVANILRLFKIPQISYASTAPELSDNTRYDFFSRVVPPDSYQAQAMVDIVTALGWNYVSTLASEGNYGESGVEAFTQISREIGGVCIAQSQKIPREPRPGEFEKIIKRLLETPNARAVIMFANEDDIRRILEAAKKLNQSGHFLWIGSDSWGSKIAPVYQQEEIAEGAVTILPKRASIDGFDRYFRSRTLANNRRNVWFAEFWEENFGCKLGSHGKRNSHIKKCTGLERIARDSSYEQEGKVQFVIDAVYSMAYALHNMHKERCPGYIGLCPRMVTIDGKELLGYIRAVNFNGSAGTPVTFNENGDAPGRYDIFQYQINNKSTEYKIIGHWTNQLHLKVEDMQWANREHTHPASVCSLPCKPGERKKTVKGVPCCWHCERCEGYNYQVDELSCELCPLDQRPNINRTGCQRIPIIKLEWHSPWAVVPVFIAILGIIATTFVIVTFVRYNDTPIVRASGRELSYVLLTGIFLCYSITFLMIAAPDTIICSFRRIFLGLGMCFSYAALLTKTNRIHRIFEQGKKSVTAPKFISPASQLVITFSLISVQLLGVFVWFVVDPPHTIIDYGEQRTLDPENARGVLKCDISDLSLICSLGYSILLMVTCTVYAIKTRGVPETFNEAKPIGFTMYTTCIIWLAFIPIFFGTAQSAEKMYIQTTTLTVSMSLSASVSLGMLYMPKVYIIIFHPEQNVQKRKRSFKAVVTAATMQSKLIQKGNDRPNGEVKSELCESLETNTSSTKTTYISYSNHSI
`CC(C)c1nnc(NC(=O)CCC(=O)NCc2ccc3c(c2)OCO3)s1` gave a z-score of 0.746. `COc1ccc2cc(C(=O)Nc3ccccc3)sc(=O)c2c1OC` was tested, and the z-score was 4.25 (active). `CC1CCN(c2c([N+](=O)[O-])c(=O)n(-c3ccccc3)c3ccccc23)CC1` was tested, and the z-score was 0.00884. With `O=C(Nc1cccc(-c2nnc(-c3ccccc3)o2)c1)C1CCCO1` (configuration not stated) the z-score was 3. `CCOc1ccc(-c2nnc(NC(=O)c3ccc(OCC(C)C)c(OC)c3)o2)cc1` was tested, and the z-score was 10.4 (active). `Cn1nnnc1SCc1nnc(-c2ccccc2Br)o1` was tested, and the z-score was 0.436. Compound `O=C(O)c1ccccc1SC1CC(=O)N(C2CCCCC2)C1=O` (configuration not stated) has a z-score of -0.0935. Compound `CN(C)S(=O)(=O)c1cccc(NC(=O)Cn2cnc3ccccc3c2=O)c1` has a z-score of 0.0344. With `COc1nc(-c2ccccc2)cc(-c2ccccc2)n1` the z-score was 2.45. Compound `Cc1ccc(NC(=S)Nc2nc(CC(=O)Nc3ccccc3)cs2)cc1` has a z-score of 0.0541. `CC(C)CC(=O)NC(=S)Nc1nc(-c2ccc(Cl)cc2)cs1` showed a z-score of 0.0823. `COc1ccc(N2C(=O)CC(Nc3ccc(C)cc3)C2=O)cc1` (configuration not stated) gave a z-score of -0.557. `CCCCOC(=O)c1ccc(NC(=O)c2nn(C)cc2Br)cc1` showed a z-score of -0.112. `COc1cccc(OCC(O)CN2C(C)CCCC2C)c1` (configuration not stated) gave a z-score of 0.438. `CC1CCc2c(sc(NC(=O)CSc3ncnc4c3cnn4-c3ccccc3Cl)c2C#N)C1` (configuration not stated) was tested, and the z-score was -0.899. For `Cc1cccc(Nc2nnc(SCC3CCCCO3)s2)c1C` (configuration not stated), the z-score was -0.0272. Work on `Cc1cccc(C(=O)N2CCN(Cc3ccc4c(c3)OCO4)CC2)c1` yielded a z-score of -0.0762. For `COc1ccccc1Nc1nc(N)nc(CN2CCC(Cc3ccccc3)CC2)n1`, the z-score was 0.165. For `Cc1cccc(NC(=S)NCCN2CCOCC2)c1C`, the z-score was -0.235. Compound `COc1ccc(CN(Cc2nc3ccccc3c(=O)[nH]2)C(=O)NC2CCCCC2)cc1` has a z-score of -0.301. For `CC1CC(C)CN(CCOCCSc2ccccc2)C1` (configuration not stated), the z-score was 0.729. `COc1ccc(CC(=O)NNC(=S)Nc2ccccc2)cc1Br` was tested, and the z-score was 0.376. In the case of `Cc1cc(=O)oc(C)c1C(=O)OCC(=O)c1ccc2ccccc2c1`, the z-score was -0.249. `CC(C)CCNC(=O)C(C)N(C(=O)Cn1nnc(-c2ccc(F)cc2)n1)C1CCCC1` (configuration not stated) showed a z-score of 2.82. With `N#C/C(=C\c1ccc(N2CCOCC2)c([N+](=O)[O-])c1)c1nc2ccccc2[nH]1` the z-score was 2.63. With `O=C(CNc1ccc(C(F)(F)F)cc1[N+](=O)[O-])OCC(=O)c1ccccc1` the z-score was -0.875. Work on `O=C(NC1CCCc2ccccc21)C1CCN(S(=O)(=O)c2ccccc2F)CC1` (configuration not stated) yielded a z-score of -0.424. In the case of `CCOC(=O)c1sc(NC(=O)CN2CCCC2)c(C(=O)OCC)c1C`, the z-score was -0.225. For `CCCN=CC1=C(O)CC(c2ccccc2)CC1=O` (configuration not stated), the z-score was -0.493. In the case of `CCOC(=O)C1CCN(CCC(=O)Nc2cccc(Cl)c2C)CC1`, the z-score was 0.732. For `CNC(=O)CSc1nc2c(c(=O)n(C)c(=O)n2C)n1Cc1ccc(C)cc1`, the z-score was 2.07. For `O=C(NCc1nnc(SCC(=O)N2CCN(c3ccccc3)CC2)o1)c1ccco1`, the z-score was -0.268.
